Test results reported in PubChem BioAssay AID434998 (Southern Research Specialized Biocontainment Screening …, 2010).
Activity calls are given as the source filed them. The rule behind the calls is not given here.

Assay: S. Typhi GFP reporter counter-screen inhibition, SAR follow-up, counter-screen for PhoP regulon inhibitor project, purified and synthesized compounds, round 3 (AID 434998)
Settings: S. typhi GFP reporter fluorescence, high Mg2+ counter-screen, 4 h; series mostly up to 150 µM

SMILES	outcome
Cc1cccc(NC(=O)N2CCCN(Cc3ccccc3F)C2)c1	inactive
Cc1ccccc1CNC(=S)Nc1ccncc1	inactive
O=C(Nc1ccc(I)cc1)N1CCCN(Cc2ccccc2F)C1	inactive
N#Cc1ccc(NC(=S)NCc2ccc(Cl)cc2)cc1	inactive
O=C(Nc1cccc(I)c1)N1CCCN(Cc2ccccc2F)C1	inactive
O=C(Nc1ccc(Cl)cc1)N1CCCN(Cc2ccccc2Br)C1	inactive
N#Cc1ccccc1NC(=S)NCc1ccc(Cl)cc1	inactive
Cc1ccc(NC(=O)N2CCCN(Cc3ccccc3F)C2)cc1	inactive
COc1ccccc1CNC(=S)Nc1ccncc1	inactive
O=C1C2=C(Nc3ccccc3SC2c2cccc(I)c2)c2ccccc21 (centres undefined)	inactive
O=C(Nc1ccc(Cl)cc1)N1CCCN(Cc2ccc(Br)cc2)C1	inactive
S=C(NCCc1ccc(Cl)cc1)Nc1ccncc1	inactive
O=C(Nc1cccc(C(F)(F)F)c1)N1CCCN(Cc2ccccc2F)C1	inactive
O=C(Nc1cccc(F)c1)N1CCCN(Cc2ccccc2F)C1	inactive
